From PubChem BioAssay (EPA / NIEHS)
The source made the active and inactive calls. Rule for the calls: active = hit-call score of the fitted dose curve at least 0.9, where 1 is the maximum; inactive = score below 0.9.

Columns and labels:
Details in all cases: mRNA level, 48 h; actives raise or lower the signal
[1] = read-out: Glutamate-cysteine ligase catalytic (GCLC), GCLC (gene 2729); assay: LTEA_HepaRG_GCLC: Life Technologies and Expression Analysis (LTEA) Assay for Glutamate-cysteine ligase catalytic (GCLC) using HepaRG (AID 2283498)
Procedure, shortened: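 Read-out is GCLC transcript level by Fluidigm-based TaqMan qRT-PCR, normalized to three housekeeping genes and fitted in both directions relative to 0.5% DMSO. Human HepaRG cells received chemicals for 48 h, up to 100 uM.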

[2] = read-out: growth arrest and DNA damage 45 (GADD45G), GADD45G (gene 10912); assay: LTEA_HepaRG_GADD45G: Life Technologies and Expression Analysis (LTEA) Assay for growth arrest and DNA damage 45 (GADD45G) using HepaRG (AID 2283499)
Procedure, shortened: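 Differentiated human HepaRG cells in serum-free induction medium were exposed for 48 h to 8 half-log concentrations up to 100 uM in 0.5% DMSO, in duplicate. GADD45G mRNA was measured by TaqMan qRT-PCR, normalised to ACTB, GAPDH and POLR2A, and fitted bidirectionally against DMSO.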

[3] = read-out: Glutamate-cysteine ligase regulatory (GCLM), GCLM (gene 2730); assay: LTEA_HepaRG_GCLM: Life Technologies and Expression Analysis (LTEA) Assay for Glutamate-cysteine ligase regulatory (GCLM) using HepaRG (AID 2283500)
Procedure, shortened: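 Differentiated HepaRG cells exposed 48 h in serum-free induction medium to eight half-log concentrations up to 100 uM (0.5% DMSO). GCLM mRNA by TaqMan qRT-PCR, normalized to ACTB, GAPDH and POLR2A; bidirectional fit versus DMSO.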

[4] = read-out: Glutathione S-transferase M3 (GSTM3), GSTM3 (gene 2947); assay: LTEA_HepaRG_GSTM3: Life Technologies and Expression Analysis (LTEA) Assay for Glutathione S-transferase M3 (GSTM3) using HepaRG (AID 2283501)
Procedure, shortened: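 Differentiated HepaRG cells in serum-free induction medium were exposed in duplicate for 48 h to 8 half-log concentrations up to 100 uM in 0.5% DMSO. GSTM3 mRNA was measured by TaqMan qRT-PCR, normalized to ACTB/GAPDH/POLR2A, and fitted bidirectionally versus DMSO.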

[5] = read-out: Heat shock 70 kDa protein 1 (HSPA1A), gene 3303; assay: LTEA_HepaRG_HSPA1A: Life Technologies and Expression Analysis (LTEA) Assay for Heat shock 70 kDa protein 1 (HSPA1A) using HepaRG (AID 2283502)
Procedure, shortened: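 Human HepaRG cells in serum-free induction medium were exposed in duplicate for 48 h to 8 half-log concentrations, highest 100 uM, in 0.5% DMSO. HSPA1A mRNA read by TaqMan qRT-PCR, normalized to ACTB, GAPDH, POLR2A, fitted bidirectionally against DMSO.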

[6] = read-out: 3-Hydroxy-3-Methylglutaryl-CoA Synthase 2 (HMGCS2), HMGCS2 (gene 3158); assay: LTEA_HepaRG_HMGCS2: Life Technologies and Expression Analysis (LTEA) Assay for 3-Hydroxy-3-Methylglutaryl-CoA Synthase 2 (HMGCS2) using HepaRG (AID 2283504)
Procedure, shortened: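 Differentiated human HepaRG cells were exposed in duplicate for 48 h in serum-free induction medium to eight concentrations (top 100 uM, half-log steps, 0.5% DMSO). HMGCS2 mRNA was quantified by TaqMan qRT-PCR, normalised to ACTB, GAPDH and POLR2A, then fitted bidirectionally against DMSO.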

HGF (gene 3082) = assay: LTEA_HepaRG_HGF: Life Technologies and Expression Analysis (LTEA) Assay for Hepatocyte Growth Facto (HGF) using HepaRG (AID 2283505)
Procedure, shortened: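 Differentiated human HepaRG cells in serum-free induction medium were exposed in duplicate for 48 h to eight concentrations (top 100 uM, half-log steps, 0.5% DMSO). HGF mRNA was quantified by qRT-PCR, normalized to ACTB, GAPDH and POLR2A.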

[7] = read-out: Insulin Like Growth Factor 1 (IGF1), IGF1 (gene 3479); assay: LTEA_HepaRG_IGF1: Life Technologies and Expression Analysis (LTEA) Assay for Insulin Like Growth Factor 1 (IGF1) using HepaRG (AID 2283506)
Procedure, shortened: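 Differentiated HepaRG cells in serum-free induction medium, exposed 48 h in duplicate to 8 half-log concentrations up to 100 uM in 0.5% DMSO. IGF1 mRNA by Fluidigm qRT-PCR, normalised to ACTB, GAPDH and POLR2A.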

[8] = read-out: Insulin-like growth factor-binding protein 1 (IGFBP1), IGFBP1 (gene 3484); assay: LTEA_HepaRG_IGFBP1: Life Technologies and Expression Analysis (LTEA) Assay for Insulin-like growth factor-binding protein 1 (IGFBP1) using HepaRG (AID 2283508)
Procedure, shortened: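 Differentiated human HepaRG cells in serum-free induction medium were exposed in duplicate for 48 h to eight concentrations, top 100 uM with half-log dilutions, in 0.5% DMSO. Transcript levels came from qRT-PCR normalised to ACTB, GAPDH and POLR2A, fitted bidirectionally against DMSO.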

[9] = read-out: Interleukin 6 (IL6), IL6 (gene 3569); assay: LTEA_HepaRG_IL6: Life Technologies and Expression Analysis (LTEA) Assay for Interleukin 6 (IL6) using HepaRG (AID 2283509)
Procedure, shortened: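 HepaRG, ~100,000 cells/well, 48 h pre-culture; serum-free induction medium; cmpd 8-pt half-log from 100 uM, 0.5% DMSO, duplicate, 48 h. Lysis in RLT, TaqMan qRT-PCR; gain or loss vs DMSO.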

[10] = read-out: Interleukin 6 Receptor (IL6R), IL6R (gene 3570); assay: LTEA_HepaRG_IL6R: Life Technologies and Expression Analysis (LTEA) Assay for Interleukin 6 Receptor (IL6R) using HepaRG (AID 2283510);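 for AC50: TaqMan qRT-PCR signal normalized to ACTB GAPDH and POLR2A housekeeping genes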
Procedure, shortened: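 Differentiated HepaRG cells, plated 48 h, then exposed in duplicate for 48 h in serum-free induction medium to 8 half-log concentrations (top 100 uM, 0.5% DMSO). IL6R mRNA measured by TaqMan qRT-PCR, normalized to ACTB/GAPDH/POLR2A; bidirectional fit vs DMSO.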

[11] = read-out: Potassium channel subfamily K member 1 (KCNK1), KCNK1 (gene 3775); assay: LTEA_HepaRG_KCNK1: Life Technologies and Expression Analysis (LTEA) Assay for Potassium channel subfamily K member 1 (KCNK1) using HepaRG (AID 2283511)
Procedure, shortened: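 Gain or loss of KCNK1 mRNA is the read-out, quantified by qRT-PCR against three housekeeping genes after 48 h chemical treatment of human HepaRG liver cells. Concentrations ran from 100 uM downward in half-log steps, vehicle 0.5% DMSO.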

[12] = read-out: Keratin 19 (KRT19), KRT19 (gene 3880); assay: LTEA_HepaRG_KRT19: Life Technologies and Expression Analysis (LTEA) Assay for Keratin 19 (KRT19) using HepaRG (AID 2283512)
Procedure, shortened: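 Differentiated human HepaRG cells, plated 48 h, were exposed in duplicate for 48 h in serum-free induction medium to eight half-log concentrations up to 100 uM in 0.5% DMSO. KRT19 mRNA was quantified by qRT-PCR, normalized to ACTB, GAPDH and POLR2A, and fitted bidirectionally versus DMSO.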

[13] = read-out: JUN Transcription Factor, JUN (gene 3725); assay: LTEA_HepaRG_JUN: Life Technologies and Expression Analysis (LTEA) Assay for JUN Transcription Factor using HepaRG (AID 2283513)
Procedure, shortened: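 HepaRG cells, 48 h post-plating, exposed 48 h in serum-free induction medium to 8-point half-log series (top 100 uM, 0.5% DMSO), duplicate; mRNA by qRT-PCR (TaqMan, Fluidigm), normalized to ACTB/GAPDH/POLR2A; bidirectional fit vs DMSO.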

[14] = read-out: Lipase C (LIPC), LIPC (gene 3990); assay: LTEA_HepaRG_LIPC: Life Technologies and Expression Analysis (LTEA) Assay for Lipase C (LIPC) using HepaRG (AID 2283514)
Procedure, shortened: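 Read-out is LIPC transcript level by TaqMan qRT-PCR, normalized to three housekeeping genes, after 48 h chemical treatment of human HepaRG liver cells. Curves span eight concentrations topping at 100 uM; activity in either direction scored relative to 0.5% DMSO.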

[15] = read-out: Lipoprotein lipase (LPL), LPL (gene 4023); assay: LTEA_HepaRG_LPL: Life Technologies and Expression Analysis (LTEA) Assay for Lipoprotein lipase (LPL) using HepaRG (AID 2283515)
Procedure, shortened: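 Read-out is LPL transcript level by qRT-PCR, normalized to three housekeeping genes and fitted bidirectionally against the DMSO control. Human HepaRG cells received chemicals for 48 h at up to 100 uM.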

[16] = read-out: MicroRNA 122 (MIR122), gene 406906; assay: LTEA_HepaRG_MIR122: Life Technologies and Expression Analysis (LTEA) Assay for MicroRNA 122 (MIR122) using HepaRG (AID 2283516); note: the transcript read is the microRNA miR-122
Procedure, shortened: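 Differentiated human HepaRG cells in serum-free induction medium exposed 48 h to 8 half-log concentrations from 100 uM in 0.5% DMSO, duplicate. MIR122 quantified by Fluidigm TaqMan qRT-PCR, normalised to ACTB, GAPDH, POLR2A; fold change fitted bidirectionally versus DMSO.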

[17] = read-out: matrix metalloproteinase-10 (MMP10), MMP10 (gene 4319); assay: LTEA_HepaRG_MMP10: Life Technologies and Expression Analysis (LTEA) Assay for matrix metalloproteinase-10 (MMP10) using HepaRG (AID 2283517)
Procedure, shortened: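 Gain or loss of MMP10 mRNA is fitted relative to the 0.5% DMSO vehicle. The human hepatic line HepaRG receives a 48-hour serum-free exposure, in duplicate, with a maximum concentration of 100 uM.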

[18] = read-out: Intercellular Adhesion Molecule 1 (ICAM1), ICAM1 (gene 3383); assay: LTEA_HepaRG_ICAM1: Life Technologies and Expression Analysis (LTEA) Assay for Intercellular Adhesion Molecule 1 (ICAM1) using HepaRG (AID 2283507)
Procedure, shortened: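 Differentiated HepaRG cells in serum-free induction medium were exposed in duplicate for 48 h to eight half-log concentrations up to 100 uM in 0.5% DMSO. Transcript levels were measured by qRT-PCR normalized to ACTB, GAPDH and POLR2A; bidirectional fits relative to DMSO.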

Measured: AC50

CCc1nn(C2CCCCC2)c2cc(C3(C#N)CCC(C(=O)O)CC3)ccc12 (stereo unspecified)
inactive: [4] | HGF (gene 3082) | [10] | [13]
active: [1] 83.6 µM | [2] 85.5 µM | [3] 50 µM | [5] 12.2 µM | [6] 81.8 µM | [7] 57.3 µM | [8] 75.7 µM | [9] 84.9 µM | [11] 13.1 µM | [12] 90.5 µM | [14] 78.9 µM | [15] 37.2 µM | [16] 80.1 µM | [17] 81.6 µM

O=C(O)Cc1cc(I)c(Oc2cc(I)c(O)c(I)c2)c(I)c1
inactive: [3] | [7]
active: [1] 57.9 µM | [2] 7.52 µM | [4] 33.5 µM | [5] 54 µM | [6] 49.5 µM | HGF (gene 3082) 52.7 µM | [18] 54.8 µM | [8] 55.7 µM | [9] 54 µM | [10] 55 µM | [11] 53.9 µM | [12] 0.0526 µM | [13] 52.3 µM | [14] 52.2 µM | [15] 60.6 µM | [16] 58.6 µM | [17] 51.5 µM

CCCCC(CC)COC(=O)CCCCC(=O)OCC(CC)CCCC (stereo unspecified)
not listed: [7]
inactive: all other assays above

CCN(CC)CCNc1ccc(CNC=O)c2sc3ccc(OC)cc3c(=O)c12
inactive: [3] | [4] | HGF (gene 3082) | [14]
active: [1] 50 µM | [2] 50 µM | [5] 9.92 µM | [6] 74.3 µM | [18] 62.6 µM | [8] 94.1 µM | [9] 76.8 µM | [10] 22 µM | [11] 75.2 µM | [12] 12.7 µM | [13] 79 µM | [15] 81.8 µM | [16] 27.5 µM | [17] 78.5 µM

OCCC(F)(F)C(F)(F)C(F)(F)C(F)(F)C(F)(F)C(F)(F)C(F)(F)C(F)(F)F
not listed: [7]
inactive: all other assays above
